Screening results (PubChem)
CYP2C9 act = CYP2C9 (human) activation | activation factor at 5 µM | recombinant CYP2C9, luciferin-H conversion, luminescence; stronger effect = higher value; factor 1 = untreated enzyme, 0 = blocked | 1.4% of 96,000 active | P11712 | AID 1024;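 active = activation factor of 2 or more for CYP2C9 at a 5 µM dose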;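 note: 0 = sulfaphenazole-blocked wells and 1 = vehicle-only wells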
CYP2C19 inhib = human CYP2C19 inhibition. P33261. CYP2C19 Supersomes, luciferin-H EGE luminescence, 30 min. inhibition, % at 5 µM. 21% of 96,000 active. AID 778;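 active = CYP2C19 inhibition above a set limit at 5 µM in the primary screen, cut at about 50% in these data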;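 note: plate controls were negative control wells for no effect and 2.5 mM tranylcypromine positive control for full effect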
Mac1 fbg inh = blocks human CD11b/CD18 adhesion to fibrinogen; K562 CD11b/CD18 adhesion to fibrinogen, ATPlite luminescence; Mn2+ added to activate the integrin; P05107+P11215; 0.54% of 93,000 active; inhibition, % at 10 µM;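 active = primary inhibition of 50% or more at 10 µM, then 40% or more on retest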
Target sequence (P05107 whole entry, looked up, other chains not shown): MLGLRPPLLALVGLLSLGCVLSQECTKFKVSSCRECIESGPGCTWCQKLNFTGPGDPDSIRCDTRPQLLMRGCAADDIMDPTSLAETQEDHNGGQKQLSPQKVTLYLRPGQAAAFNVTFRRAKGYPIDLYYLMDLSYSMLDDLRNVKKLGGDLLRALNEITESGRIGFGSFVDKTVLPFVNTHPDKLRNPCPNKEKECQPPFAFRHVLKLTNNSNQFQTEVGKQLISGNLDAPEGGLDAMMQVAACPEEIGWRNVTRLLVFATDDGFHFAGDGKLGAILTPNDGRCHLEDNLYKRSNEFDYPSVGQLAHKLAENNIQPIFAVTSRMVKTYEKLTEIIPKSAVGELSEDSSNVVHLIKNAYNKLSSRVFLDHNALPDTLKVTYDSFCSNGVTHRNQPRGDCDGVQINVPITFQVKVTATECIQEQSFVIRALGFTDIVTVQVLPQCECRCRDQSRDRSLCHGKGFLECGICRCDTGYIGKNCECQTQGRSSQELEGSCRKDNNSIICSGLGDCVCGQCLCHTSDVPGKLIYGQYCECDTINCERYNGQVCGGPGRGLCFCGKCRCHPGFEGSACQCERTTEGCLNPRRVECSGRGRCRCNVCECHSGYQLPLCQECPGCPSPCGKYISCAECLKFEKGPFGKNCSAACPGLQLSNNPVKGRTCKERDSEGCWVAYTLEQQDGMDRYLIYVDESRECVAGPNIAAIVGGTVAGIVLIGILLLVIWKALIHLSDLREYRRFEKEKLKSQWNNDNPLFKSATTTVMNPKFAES
CD11b adhes enh = CD11b/CD18-fibrinogen binding enhancement; P05107+P11215; K562 CD11b/CD18 adhesion to fibrinogen, ATPlite luminescence; activation, % at 10 µM; 0.07% of 93,000 active; AID 1499;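 active = 10 µM primary screen giving 50% or more activity, confirmed by 40% or more on retest at that dose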
CYP2C19 act = increases human CYP2C19 enzyme activity. recombinant CYP2C19, luciferin-H EGE luminescence; stronger effect = higher value; 0 = fully inhibited enzyme, 1 = untreated enzyme. P33261. activation factor at 5 µM. 96,000 tested, under 10 active;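 active = activation factor of at least 2 at 5 µM in the primary screen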;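 note: 0 = wells with 2.5 mM tranylcypromine and 1 = vehicle-only wells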
CYP2C9 inhib = human CYP2C9 inhibition. P11712. CYP2C9 Supersomes, luciferin-H conversion, luminescence. inhibition, % at 5 µM. 20% of 96,000 active;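 active = blocking of liver enzyme CYP2C9 beyond about 50% at 5 µM, limit read from the data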
* hit, by the source's call; x = no result shown. Most compounds without a hit are left out; they make up all but 28% or so of the library.

SMILES	CYP2C9 act	CYP2C19 inhib	Mac1 fbg inh	CD11b adhes enh	CYP2C19 act	CYP2C9 inhib
CCn1c(-c2cccnc2Cl)nc2ccccc21	1.9	32	-58	-2	0.7	-93
CCC(Sc1nc(-c2ccccc2)c(C#N)c(=O)[nH]1)C(=O)Nc1cc(C)on1 (centres undefined)	0.2	-6	-23	-2	1.1	83*
Cc1noc(C)c1S(=O)(=O)Nc1ccc(C(=O)NC2CCCCC2)cc1	0.8	3	x	x	1	19
CC(C)(C)N1CC2(c3ccccc3)CN(C(C)(C)C)CC(c3ccccc3)(C1)C2=O	1	-10	-4	-1	1.1	4
CO/N=C/NC(=O)C1=NOC(CNc2ncc(C(F)(F)F)cc2Cl)C1 (centres undefined)	0.9	75*	-8	-7	0.3	6
CCOC(=O)Cc1csc(NC(=O)c2cc3c(s2)CCCC3)n1	0.4	27	14	-3	0.7	64*
Cc1cccc(N(Cc2cc3ccccc3[nH]c2=O)C(=O)c2ccco2)c1C	1.1	-21	19	-2	1.2	-10
CC(C)C(NC(=O)c1ccccc1NC(=O)c1ccco1)C(=O)O (centres undefined)	1	8	-50	2	0.9	-2
Cc1nn2c(N3CCCC3)cc(C(C)C)nc2c1-c1ccccc1	1.1	-8	-8	-3	1.1	-14
CCCc1ccc(OCC(=O)O)cc1	1	-3	-6	2	1	4
COc1ccc2cc(CCNC(=O)c3ccc4c(c3)OCO4)c(=O)[nH]c2c1	0.2	37	5	8	0.6	82*
CC1CCCC(NC(=O)CSc2ncccc2C(=O)O)C1C (centres undefined)	1.1	-9	-40	5	1.1	-9
Cc1ccc(SCCC(=O)NCCSCc2ccccc2C)cc1	0.2	33	20	-3	0.7	81*
CCn1c(SCC(=O)NCc2cccs2)nnc1-c1cccs1	0.9	36	1	-2	0.6	9
Cc1ccc(NC(=O)CSc2ccccc2NC(=O)c2ccccc2)cc1Cl	x	x	6	-3	x	x
CC(C)CCNC(=O)NC(=O)COC(=O)/C=C/c1cnc2ccccc2n1	0.5	23	-4	2	0.8	46
CCc1ccc(OCC(=O)NC(=S)Nc2ccc(F)cc2)c(Br)c1	1	6	x	x	0.9	2
COc1ccc(-c2noc(Cc3ccccc3OC)n2)cc1	1.3	39	2	0	0.6	-27
COc1cc(SC)ccc1C(=O)NCC1CCCO1 (centres undefined)	1.1	60*	0	-1	0.4	-6
Cc1cc(N)n(-c2nc(-c3cccnc3)nc3ccccc23)n1	0.6	7	x	x	0.9	37
CN(Cc1ccccc1)S(=O)(=O)c1ccc2c(c1)OCCO2	1.8	87*	4	-5	0.1	-82
Cc1cc(NCCCn2ccnc2)n2nc(C)c(-c3ccc(Cl)cc3)c2n1	0.1	90*	10	-3	0.1	89*
Cc1ccc2ccccc2c1Cn1c(-n2ccnc2)nc2c1c(=O)n(C)c(=O)n2C	0.5	58*	-4	2	0.4	47
N/C(=N\OC(=O)c1ccc(Br)cc1)c1ccccc1	1	-3	8	-3	1	5
CCOc1cc(CNc2ccc(OC)cc2)cc(Br)c1OCC(=O)NC(C)(C)C	0.4	52*	-9	6	0.5	59*
SMILES	CYP2C9 act	CYP2C19 inhib	Mac1 fbg inh	CD11b adhes enh	CYP2C19 act	CYP2C9 inhib
Cn1c(SCC(=O)NCc2ccccc2)nc2ccccc21	4.5*	40	10	-3	0.6	-345
Cc1cccc(Cl)c1OCCCCn1ccnc1	0	100*	2	-1	0	96*
CCN(Cc1nc2cc(OC)c(OC)cc2c(=O)[nH]1)C(=O)c1ccc(S(=O)(=O)N(C)C)cc1	0.5	30	12	0	0.7	54*
COc1ccc(C(C)=O)cc1CSc1nc2cc(Cl)ccc2o1	0.8	20	17	2	0.8	20
O=C(Cc1nc2ccccc2[nH]1)NCc1ccco1	0.9	18	0	-3	0.8	8
CCCN(c1nc(C)cc(OC)n1)S(=O)(=O)c1ccccc1	x	x	26	10	x	x
c1ccc(-c2nc3cc4ccccc4cc3[nH]2)nc1	0.5	80*	57	-2	0.2	46
CCOC(=O)c1ccc(NC(=O)CN(c2ccc(C)cc2)S(=O)(=O)c2c(C)n[nH]c2C)cc1	0.2	19	-15	-6	0.8	76*
S=c1nc(C2CCCCC2)[nH][nH]1	1	-5	-9	0	1.1	3
Cc1nnc(SCCc2ccccc2)[nH]c1=O	0.4	20	-6	-2	0.8	56*
COc1ccc(CCNC(=O)CCC(=O)N2CCN(S(=O)(=O)c3ccccc3)CC2)cc1OC	0.7	44	-16	-6	0.6	33
CC(=O)CCc1c[nH]c2c(C(=O)O)cccc12	1.2	-13	1	-5	1.1	-23
CCn1c(SCC(=O)N/N=C/C=C\c2ccccc2[N+](=O)[O-])nc2ccccc21	1.5	-5	-1	-2	1	-51
O=C(NCCN1CCOCC1)c1cc(S(=O)(=O)NCCCN2CCCC2=O)ccc1Cl	1.3	-24	1	-1	1.2	-33
Cc1ccc(S(=O)(=O)NCCC2(C(C)C)CCOC(C)(C)C2)cc1 (centres undefined)	1	22	0	-6	0.8	5
CCOc1ccccc1N1CCN(C2=C(NS(=O)(=O)c3cccs3)C(=O)c3ccccc3C2=O)CC1	0	92*	27	-3	0.1	100*
O=c1c2ccccc2c2c(O)nc(-c3ccccc3)n2n1Cc1ccccc1	0.5	10	1	46	0.9	54*
O=C(Nc1nccs1)c1cc(S(=O)(=O)N2CCOCC2)ccc1Cl	1	6	-16	-3	0.9	5
COc1ccc(CCNC(=O)CN(c2ccc(OC)c(OC)c2)S(C)(=O)=O)cc1	0.2	38	-8	3	0.6	80*
COC(=O)c1sccc1-n1cccc1C(=O)C(=O)N1CCCC1	1	33	x	x	0.7	-4
C1=C(CCNCC2CCCCC2)CCCC1	1	88*	-2	-3	0.1	-1
CCN1C(=O)C2C(C1=O)N1C(c3cccs3)C3C(=O)N(CC)C(=O)C3N1C2c1cccs1 (centres undefined)	1	1	-17	-1	1	-2
O=C(Nc1ccccc1)C1=C(N2CCOCC2)/C(=C/c2cccnc2)CC1	0.3	87*	-3	-5	0.1	67*
O=C(Cn1ncc2c(=O)oc3ccccc3c21)NCCCN1CCCC1=O	0.9	80*	-12	-7	0.2	11
